This is an account of results in PubChem BioAssay (Tox21).

A number with no mark means an inactive call. Results filed as inconclusive are left out. Active and inactive are the calls of the source. Unless noted, calls come from the whole dose curve; as a rule, active = well fitted curve in the direction sought with a large enough effect in the repeat runs; inconclusive = weak or mixed curves; inactive = no such curve, though single readings can be large; an effect the other way counts as inactive or inconclusive.

The nature of test [1]: qHTS assay for small molecules that induce genotoxicity in human embryonic kidney cells expressing luciferase-tagged ATAD5 (AID 651632). Note: nearly all actives have a fitted effect of over 15% in size. Summed up:
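ATAD5-luc HEK293T, 2,000 cells/well; cpd or DMSO pin-transferred; 16 hr, 37C/5% CO2; Amplite 30 min RT; luminescence.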
(Quantitative high-throughput screening tests each substance at several concentrations.)

Test [2] can be described thus: qHTS assay for small molecules that induce genotoxicity in human embryonic kidney cells expressing luciferase-tagged ATAD5 - cell viability (AID 651634; calls by dose curve; note: nearly all actives have a fitted effect of over 25% in size; note: potency is the fitted concentration of half-maximal effect). Summed up:
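Fluorescence from CellTiter-Fluor, reporting protease activity within live cells, served as the viability read-out. HEK293T cells carrying luciferase-tagged ATAD5 had been treated with compound for 15.5 hr at 37C.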

Test [3] can be described thus: qHTS assay for small molecule disruptors of the mitochondrial membrane potential - cell viability (AID 720634; calls by dose curve;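 note: human HepG2 liver cancer cells; nearly all actives have a fitted effect of over 20% in size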). Summed up: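 Cells: HepG2, 2,000/well, attached overnight. Compound 1 hr, 37 C/5% CO2. +m-MPI dye, +CellTiter-Glo 30 min RT. Readout: luminescence (ATP).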
Test [4] is described as follows: qHTS assay for small molecule disruptors of the mitochondrial membrane potential (AID 720635). Note: potency is the fitted concentration of half-maximal effect. The gist of the method: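 Mitochondrial membrane potential tracked with Mito-MPS dye, red aggregates (ex 540/em 590 nm) against green monomers (ex 490/em 535 nm). Compound treatment 1 hr at 37C, dye 30 min in HepG2.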
The nature of test [5]: qHTS assay to test for compound auto fluorescence at 535 nm (green) in HepG2 cells (AID 720675).
The nature of test [6]: qHTS assay to test for compound auto fluorescence at 460 nm (blue) in HEK293 cells (AID 720678). Summed up:
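Blue-channel (Ex/Em 405/460 nm) intensity measured in HEK293 cultures after overnight compound exposure at 37C; signal expressed relative to triamterene. Cells plated 2,000 per well in 10% dialyzed FBS medium and allowed 4-5 hr to attach.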

Test [7] is described as follows: qHTS assay to test for compound auto fluorescence at 590 nm (red) in HEK293 cells (AID 720679). The gist of the method:
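Red-channel autofluorescence (Ex/Em 540/590 nm; Rose Bengal sodium reference) was measured after overnight 37C, 5% CO2 exposure of attached HEK293 cells, 2,000 per well in medium with 10% dialyzed FBS.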

The nature of test [8]: qHTS assay to test for compound auto fluorescence at 535 nm (green) in HEK293 cells (AID 720680).
The nature of test [9]: qHTS assay to test for compound auto fluorescence at 460 nm (blue) in HEK293 cell free culture (AID 720681). Summed up: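 Blue fluorescence (Ex 405/Em 460 nm, triamterene-equivalent) was read immediately after pin transfer of compound or DMSO into medium (DMEM, 10% FBS) without cells.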
Test [10] in a line: qHTS assay to test for compound auto fluorescence at 535 nm (green) in HEK293 cell free culture (AID 720682). The gist of the method: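 Read-out: 485/535 nm fluorescence intensity, calibrated against fluorescein. Medium only (DMEM + 10% FBS, no cells); test compound or DMSO vehicle added by pintool before plate reading.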
Test [11] is described as follows: qHTS assay to test for compound auto fluorescence at 590 nm (red) in HEK293 cell free culture (AID 720683). Summed up:
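Red-channel autofluorescence of compounds in culture medium (DMEM, 10% FBS), no cells, measured at 540/590 nm. Rose Bengal sodium is the reference fluorophore for equivalence.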

A short description of test [12]: qHTS assay to test for compound auto fluorescence at 590 nm (red) in HepG2 cell free culture (AID 720684). The gist of the method:
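Plate contents were MEM with 10% FBS plus test compound or DMSO, no cells. Fluorescence was recorded with 540 nm excitation and 590 nm emission.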

Test [13] is described as follows: qHTS assay to test for compound auto fluorescence at 460 nm (blue) in HepG2 cell free culture (AID 720685). Summed up:
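Compound (23 nL) or DMSO pinned into cell-free MEM with 10% FBS; blue fluorescence read at 405/460 nm excitation/emission, expressed as auto-fluorescence equivalency to triamterene.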

Test [14] in a line: qHTS assay to test for compound auto fluorescence at 535 nm (green) in HepG2 cell free culture (AID 720686).
The nature of test [15]: qHTS assay to test for compound auto fluorescence at 460 nm (blue) in HepG2 cells (AID 720687). The gist of the method: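 Blue-channel autofluorescence (Ex/Em 405/460 nm, triamterene-equivalent) was measured after 1 hr compound exposure at 37 C, 5% CO2. Cells were HepG2, plated overnight at 37 C in MEM plus 10% FBS.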
A short description of test [16]: qHTS assay to test for compound auto fluorescence at 590 nm (red) in HepG2 cells (AID 720674). The gist of the method:
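1 hr compound incubation on HepG2 cells, 37 C, 5% CO2; plate read ex 540 nm / em 590 nm; intensities reported as Rose Bengal sodium equivalents.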

The target in test [17] is Glucocorticoid receptor (Homo sapiens) (UniProt P04150). The test is described as follows: qHTS assay to identify small molecule agonists of the glucocorticoid receptor (GR) signaling pathway (AID 720691; active = well fitted activation curve with a large enough effect in the signal ratio in the repeat runs, not every such curve was filed as active; the % refers to the signal ratio). As to conditions: GR-bla HeLa, beta-lactamase reporter ratio, 18 h; activation: at 62.4 µM (top of the series). The gist of the method:
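Fluorescence intensity from LiveBLAzer B/G FRET substrate (2 h, room temperature) reports beta-lactamase expression driven by the glucocorticoid response element in GR-bla HeLa cells after 18 h compound exposure at 37 C.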

The target is the same in test [18]. The test is described as follows: qHTS assay to identify small molecule antagonists of the glucocorticoid receptor (GR) signaling pathway (AID 720692; active = well fitted inhibition curve with a large enough effect in the signal ratio in the repeat runs, not every such curve was filed as active; the % refers to the signal ratio). Summed up:
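HeLa GR-bla cells; cmpd + dex 5 nM final, 18 h 37 C; LiveBLAzer B/G FRET substrate 2 h RT; fluorescence intensity read. Antagonist mode, qHTS.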

Test [19] in a line: qHTS assay for small molecule agonists of the p53 signaling pathway - cell viability (AID 651633; calls by dose curve; note: potency is the fitted concentration of half-maximal effect; nearly all actives have a fitted effect of over 30% in size). The gist of the method:
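Viability counter-read: CellTiter-Glo luminescence (30 min, room temperature) in the same p53RE-bla plates. These plates had been exposed to compounds for 16 h at 37 C.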

Chain of Glucocorticoid receptor (Homo sapiens) (P04150 whole entry, looked up): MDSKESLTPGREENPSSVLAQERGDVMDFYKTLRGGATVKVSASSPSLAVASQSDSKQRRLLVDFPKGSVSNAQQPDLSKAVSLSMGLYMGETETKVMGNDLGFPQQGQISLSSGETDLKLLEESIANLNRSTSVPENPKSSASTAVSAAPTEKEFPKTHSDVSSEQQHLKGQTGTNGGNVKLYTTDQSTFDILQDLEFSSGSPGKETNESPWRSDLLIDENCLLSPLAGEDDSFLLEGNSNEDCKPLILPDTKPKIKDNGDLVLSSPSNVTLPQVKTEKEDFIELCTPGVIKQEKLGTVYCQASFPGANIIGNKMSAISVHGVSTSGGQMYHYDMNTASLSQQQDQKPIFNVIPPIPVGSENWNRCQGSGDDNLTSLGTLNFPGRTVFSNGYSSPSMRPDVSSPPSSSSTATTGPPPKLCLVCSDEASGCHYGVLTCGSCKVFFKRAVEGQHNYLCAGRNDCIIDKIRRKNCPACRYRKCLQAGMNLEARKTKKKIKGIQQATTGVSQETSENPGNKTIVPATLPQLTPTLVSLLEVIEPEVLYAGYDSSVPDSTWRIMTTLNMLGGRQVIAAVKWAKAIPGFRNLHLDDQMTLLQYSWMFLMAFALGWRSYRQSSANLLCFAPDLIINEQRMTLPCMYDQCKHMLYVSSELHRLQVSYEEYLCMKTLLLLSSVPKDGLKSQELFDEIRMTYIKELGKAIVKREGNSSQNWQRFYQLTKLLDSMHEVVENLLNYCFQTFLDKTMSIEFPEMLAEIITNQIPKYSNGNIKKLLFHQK

For `CCCCCCCCCCCCCC[n+]1ccccc1`, the Potency result in test [1], in [2], in [3], in test [5], in test [6] and in test [7] was “inactive” in each case. The Potency entry in test [8], in test [9], in test [10], in [11], in [12] and in [13] was “inactive” in each case. Besides, the Potency entry in [14] and in test [15] was “inactive” in each case. In addition, the Potency in test [4] is 21.7 µM (active).
With `O[C@@H](c1cc(C(F)(F)F)nc2c(C(F)(F)F)cccc12)[C@H]1CCCCN1`, the Potency result in test [1], in [16], in test [5], in test [6], in test [7] and in test [8] was “inactive” each time. Besides, the Potency result in test [9], in [10], in [11], in test [12], in [13] and in [14] was “inactive” throughout. Besides, in test [15], the Potency result was “inactive”. For the same compound, in test [2], the Potency is 23.7 µM (active).
On to `CSc1c(Cl)c(Cl)c(Cl)c(Cl)c1Cl`, for which the Potency result in [1], in test [2], in [3], in test [16], in [5] and in test [6] was “inactive” each time. Also, the Potency entry in test [8], in test [9], in test [10], in [11], in test [12] and in [13] was “inactive” each time. The Potency result in test [14], in test [15], in [17] and in test [18] was “inactive” throughout.
On to `CCCCCCCCCCCCN(CCO)CCO`, for which the Potency entry in [1], in [5], in test [6], in test [8], in test [9] and in test [10] was “inactive” in each case. The Potency entry in test [11], in test [12], in test [13], in test [14] and in test [15] was “inactive” each time. Besides, the Potency in test [19] was 54.3 µM (active).
For `Oc1ccc(-c2ccccc2)c(Cl)c1`, the Potency entry in [1], in [2], in test [16], in test [5], in test [6] and in test [8] was “inactive” each time. In addition, the Potency entry in [9], in test [10], in test [11], in [12], in [13] and in [14] was “inactive” in each case. Further, the Potency result in [15], in test [17] and in test [18] was “inactive” in each case. Also, the Potency in test [4] was 8.63 µM (active).
Regarding `C=C1C(C)(C)[C@@]2(Cl)C(Cl)[C@]1(Cl)C(Cl)(Cl)C2(Cl)Cl` (stereo partly drawn), the Potency result in test [1], in test [2], in [3], in [16], in [5] and in test [6] was “inactive” in each case. Further, the Potency result in test [7], in test [8], in [9], in test [10], in [11] and in test [12] was “inactive” in each case. For the same compound, the Potency entry in test [13], in test [14] and in test [15] was “inactive” throughout. The Potency in test [4] was 12 µM (active).
Consider `O=C(O)CCn1c2c(c3ccccc31)C[C@H](NS(=O)(=O)c1ccc(F)cc1)CC2`, for which the Potency entry in [1], in test [2], in test [4], in test [5], in test [6] and in test [7] was “inactive” throughout. Also, the Potency result in test [8], in [9], in [10], in test [11], in [12] and in test [13] was “inactive” each time. In addition, the Potency entry in [14] and in test [15] was “inactive” each time.
